Common to all, as to design: scale not given: direction of the effect not stated beside the values
Test [1] deals with Protein translocase subunit SecA (Escherichia coli (strain K12)) (UniProt P10408). The test can be described thus: Assay to Identify E. coli SecA ATPase Inhibitors. It counts as functional. Conditions: 30 µM.
Test [2] addresses T1, Ubiquitin-activating enzyme e1, putative (Leishmania donovani (strain BPK282A1)) (UniProt E9BSI1).
T1 sequence (whole entry): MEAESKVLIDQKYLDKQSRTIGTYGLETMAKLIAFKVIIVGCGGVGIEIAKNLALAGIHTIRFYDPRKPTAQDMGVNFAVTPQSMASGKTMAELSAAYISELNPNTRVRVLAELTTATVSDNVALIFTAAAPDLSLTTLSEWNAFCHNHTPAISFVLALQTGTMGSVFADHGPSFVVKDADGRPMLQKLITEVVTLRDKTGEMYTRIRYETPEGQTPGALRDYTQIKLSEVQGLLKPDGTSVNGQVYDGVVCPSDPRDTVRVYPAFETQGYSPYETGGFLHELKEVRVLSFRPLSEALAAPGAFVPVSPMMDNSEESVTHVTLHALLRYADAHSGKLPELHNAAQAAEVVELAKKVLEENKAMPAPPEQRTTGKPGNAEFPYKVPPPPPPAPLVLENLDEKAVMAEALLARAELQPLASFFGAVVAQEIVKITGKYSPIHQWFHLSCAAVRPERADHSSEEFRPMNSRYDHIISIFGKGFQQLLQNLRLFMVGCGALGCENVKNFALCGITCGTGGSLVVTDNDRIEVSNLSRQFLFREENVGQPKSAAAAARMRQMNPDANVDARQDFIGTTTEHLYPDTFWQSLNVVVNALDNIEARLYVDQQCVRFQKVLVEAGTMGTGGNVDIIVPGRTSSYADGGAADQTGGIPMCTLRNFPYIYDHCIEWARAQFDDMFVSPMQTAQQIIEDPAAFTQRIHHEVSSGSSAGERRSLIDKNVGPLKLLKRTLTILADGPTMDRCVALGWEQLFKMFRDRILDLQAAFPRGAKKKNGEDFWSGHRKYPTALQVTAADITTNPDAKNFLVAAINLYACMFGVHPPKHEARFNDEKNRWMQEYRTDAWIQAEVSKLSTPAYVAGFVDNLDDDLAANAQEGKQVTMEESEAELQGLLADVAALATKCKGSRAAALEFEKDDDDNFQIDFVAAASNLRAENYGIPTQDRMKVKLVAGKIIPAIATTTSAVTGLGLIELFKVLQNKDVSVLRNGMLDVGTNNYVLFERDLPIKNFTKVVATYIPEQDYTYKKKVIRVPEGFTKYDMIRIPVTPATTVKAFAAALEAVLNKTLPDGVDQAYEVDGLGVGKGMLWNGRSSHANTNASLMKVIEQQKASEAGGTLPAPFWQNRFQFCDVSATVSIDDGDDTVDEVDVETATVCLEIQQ
Briefly: Leishmania donovani Ubiquitin Activating Enzyme (LdE1). It counts as functional. Conditions: 30 µM.

The target in test [3] is AMP-activated protein kinase, AMPK (Homo sapiens) (UniProt P54646+O43741+P54619+Q9UGJ0+Q9Y478+Q13131+Q9UGI9). Briefly: AMP-dependent Kinase enzyme assay. An in vitro enzyme assay that detects ADP turnover that is directly proportional to AMPK activity. This uses naive AMPK that is activated during the assay with MK-8722. Conditions: 30 µM. It counts as functional.
Test [4] concerns the target Sialic acid-binding Ig-like lectin 9 (Homo sapiens) (UniProt Q9Y336). The test can be described thus: Hs-Siglec9 ALPHAscreen SOP 20170721. Conditions: 10 µM.
The test system of a further test is Trypanosoma cruzi. Briefly: Trypanosoma cruzi phosphomannomutase and mannose-1-phosphate guanylyltransferase assay. In kind it is functional. The note with it: 10 µM.
In test [5] the target is T2, Arginase-2, mitochondrial (Homo sapiens) (UniProt P78540).
T2 sequence (whole entry): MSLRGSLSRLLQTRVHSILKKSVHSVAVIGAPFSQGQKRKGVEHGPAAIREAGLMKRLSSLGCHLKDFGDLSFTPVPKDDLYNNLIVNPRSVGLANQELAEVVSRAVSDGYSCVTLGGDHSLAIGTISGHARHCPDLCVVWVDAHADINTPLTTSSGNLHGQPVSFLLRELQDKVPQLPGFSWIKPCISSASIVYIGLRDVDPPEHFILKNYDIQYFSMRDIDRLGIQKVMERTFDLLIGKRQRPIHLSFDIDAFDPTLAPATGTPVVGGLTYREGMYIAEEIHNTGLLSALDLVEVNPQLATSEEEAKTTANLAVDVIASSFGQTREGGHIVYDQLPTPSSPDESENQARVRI
The test can be described thus: in vitro enzyme assay to detect the production of urea directly proportional to the activity of Arginase II. Also: in the data most compounds retested in dose-response had high values. It counts as functional. Conditions: 33.3 µM.

Test [6] concerns the target T3, Proteasome subunit beta (Trypanosoma cruzi) (UniProt O96673).
T3 sequence (whole entry): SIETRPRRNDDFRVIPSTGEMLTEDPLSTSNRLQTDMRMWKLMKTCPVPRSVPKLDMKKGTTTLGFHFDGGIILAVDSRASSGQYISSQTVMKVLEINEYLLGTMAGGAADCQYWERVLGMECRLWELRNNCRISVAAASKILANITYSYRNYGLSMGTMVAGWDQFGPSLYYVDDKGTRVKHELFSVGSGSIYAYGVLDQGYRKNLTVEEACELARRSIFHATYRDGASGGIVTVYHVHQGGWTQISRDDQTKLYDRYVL
The test can be described thus: Trypanosoma cruzi proteasome chymotrypsin-like activity (TcProtChymo) assay. Also: in the data most compounds retested in dose-response had high values. It counts as functional. The note with it: 9.37 µM.

Another test is filed under the species Homo sapiens. The test can be described thus: To identify inhibition of the IFN signalling (Jak-Stat) pathway via expression of an eGFP reporter gene under the control of an IFN-stimulated response element (ISRE) containing MxA promoter. In kind it is functional. The note with it: 30 µM. Background: A reporter such as luciferase makes a cellular process visible.

The target of test [7] is T4, Tyrosyl-tRNA synthetase, putative (Trypanosoma cruzi (strain CL Brener)) (UniProt Q4DSP6).
T4 sequence (whole entry): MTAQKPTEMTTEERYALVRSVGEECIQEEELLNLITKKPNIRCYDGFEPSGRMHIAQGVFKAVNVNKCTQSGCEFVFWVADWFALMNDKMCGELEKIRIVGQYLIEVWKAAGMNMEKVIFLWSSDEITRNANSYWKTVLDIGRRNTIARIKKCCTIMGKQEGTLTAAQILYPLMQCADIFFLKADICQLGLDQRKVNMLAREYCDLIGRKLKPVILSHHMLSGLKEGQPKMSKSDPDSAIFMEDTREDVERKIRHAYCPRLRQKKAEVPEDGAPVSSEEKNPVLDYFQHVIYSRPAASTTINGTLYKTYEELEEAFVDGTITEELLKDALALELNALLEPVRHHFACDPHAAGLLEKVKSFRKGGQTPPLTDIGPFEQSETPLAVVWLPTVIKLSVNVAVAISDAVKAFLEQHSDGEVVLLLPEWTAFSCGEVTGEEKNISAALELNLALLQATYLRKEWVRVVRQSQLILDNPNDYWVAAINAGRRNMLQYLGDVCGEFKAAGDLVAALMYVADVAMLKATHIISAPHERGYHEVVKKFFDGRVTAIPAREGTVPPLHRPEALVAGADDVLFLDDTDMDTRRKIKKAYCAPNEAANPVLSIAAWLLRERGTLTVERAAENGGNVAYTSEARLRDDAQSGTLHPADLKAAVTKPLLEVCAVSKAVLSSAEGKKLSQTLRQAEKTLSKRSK
The test can be described thus: Trypanosoma cruzi tyrosyl tRNA synthetase (TcYRS) _High Tyrosine SOP. Also: in the data most compounds retested in dose-response had high values. In kind it is functional. Conditions: 30 µM.

The target of test [8] is T4, Tyrosyl-tRNA synthetase, putative (Trypanosoma cruzi (strain CL Brener)). The test can be described thus: Trypanosoma cruzi tyrosyl tRNA synthetase (TcYRS) SOP. It counts as functional. Conditions: 30 µM.
Test [9] concerns the target Chromo domain-containing protein 1 (Saccharomyces cerevisiae (strain ATCC 204508 / S288c) (Baker's yeast)) (UniProt P32657). Briefly: ScCHD-1 Enzyme Inhibition Assay. Also: in the data most compounds retested in dose-response had high values. In kind it is functional. The note with it: 30 µM.

Structures are written as SMILES. For some assays here: Potency and affinity values are given separately.

Sequence of Sialic acid-binding Ig-like lectin 9 (Homo sapiens) (Q9Y336 whole entry): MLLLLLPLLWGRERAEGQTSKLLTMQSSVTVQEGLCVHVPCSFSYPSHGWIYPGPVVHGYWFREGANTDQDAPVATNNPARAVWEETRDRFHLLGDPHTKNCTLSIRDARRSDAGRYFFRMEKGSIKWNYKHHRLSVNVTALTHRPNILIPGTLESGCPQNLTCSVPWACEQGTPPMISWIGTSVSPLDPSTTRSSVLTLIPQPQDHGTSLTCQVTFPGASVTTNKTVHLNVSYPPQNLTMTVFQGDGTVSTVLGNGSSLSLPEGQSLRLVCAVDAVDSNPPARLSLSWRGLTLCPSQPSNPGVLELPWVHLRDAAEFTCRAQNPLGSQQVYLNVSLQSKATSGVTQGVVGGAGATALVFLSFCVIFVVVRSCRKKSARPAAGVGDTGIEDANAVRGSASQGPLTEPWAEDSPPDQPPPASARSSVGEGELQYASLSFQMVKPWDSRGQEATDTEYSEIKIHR
Sequence of Protein translocase subunit SecA (Escherichia coli (strain K12)) (P10408 whole entry): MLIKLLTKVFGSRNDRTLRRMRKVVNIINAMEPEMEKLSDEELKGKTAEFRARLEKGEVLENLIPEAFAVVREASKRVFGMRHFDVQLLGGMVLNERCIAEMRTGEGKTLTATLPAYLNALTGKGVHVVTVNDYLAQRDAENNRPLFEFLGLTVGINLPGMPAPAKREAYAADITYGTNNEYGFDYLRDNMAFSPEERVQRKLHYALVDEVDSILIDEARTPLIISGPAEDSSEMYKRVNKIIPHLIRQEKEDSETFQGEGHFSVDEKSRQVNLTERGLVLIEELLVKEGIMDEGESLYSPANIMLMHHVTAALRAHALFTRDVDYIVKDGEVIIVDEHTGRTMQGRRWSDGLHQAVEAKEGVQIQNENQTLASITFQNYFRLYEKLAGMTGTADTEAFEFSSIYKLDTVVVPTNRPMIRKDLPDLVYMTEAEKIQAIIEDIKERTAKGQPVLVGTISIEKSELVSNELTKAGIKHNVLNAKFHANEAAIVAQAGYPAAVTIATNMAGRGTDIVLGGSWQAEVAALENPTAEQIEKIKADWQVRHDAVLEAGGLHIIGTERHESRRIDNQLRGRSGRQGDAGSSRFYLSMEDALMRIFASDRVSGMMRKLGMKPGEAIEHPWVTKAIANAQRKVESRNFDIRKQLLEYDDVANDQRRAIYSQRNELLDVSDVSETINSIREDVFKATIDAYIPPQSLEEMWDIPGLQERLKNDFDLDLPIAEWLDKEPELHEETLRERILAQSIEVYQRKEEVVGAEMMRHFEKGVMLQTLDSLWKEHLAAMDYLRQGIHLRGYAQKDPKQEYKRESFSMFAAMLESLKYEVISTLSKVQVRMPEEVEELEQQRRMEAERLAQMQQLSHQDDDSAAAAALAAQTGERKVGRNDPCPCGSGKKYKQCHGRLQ
Sequence of Chromo domain-containing protein 1 (Saccharomyces cerevisiae (strain ATCC 204508 / S288c) (Baker's yeast)) (P32657 whole entry, the tested form may be a part): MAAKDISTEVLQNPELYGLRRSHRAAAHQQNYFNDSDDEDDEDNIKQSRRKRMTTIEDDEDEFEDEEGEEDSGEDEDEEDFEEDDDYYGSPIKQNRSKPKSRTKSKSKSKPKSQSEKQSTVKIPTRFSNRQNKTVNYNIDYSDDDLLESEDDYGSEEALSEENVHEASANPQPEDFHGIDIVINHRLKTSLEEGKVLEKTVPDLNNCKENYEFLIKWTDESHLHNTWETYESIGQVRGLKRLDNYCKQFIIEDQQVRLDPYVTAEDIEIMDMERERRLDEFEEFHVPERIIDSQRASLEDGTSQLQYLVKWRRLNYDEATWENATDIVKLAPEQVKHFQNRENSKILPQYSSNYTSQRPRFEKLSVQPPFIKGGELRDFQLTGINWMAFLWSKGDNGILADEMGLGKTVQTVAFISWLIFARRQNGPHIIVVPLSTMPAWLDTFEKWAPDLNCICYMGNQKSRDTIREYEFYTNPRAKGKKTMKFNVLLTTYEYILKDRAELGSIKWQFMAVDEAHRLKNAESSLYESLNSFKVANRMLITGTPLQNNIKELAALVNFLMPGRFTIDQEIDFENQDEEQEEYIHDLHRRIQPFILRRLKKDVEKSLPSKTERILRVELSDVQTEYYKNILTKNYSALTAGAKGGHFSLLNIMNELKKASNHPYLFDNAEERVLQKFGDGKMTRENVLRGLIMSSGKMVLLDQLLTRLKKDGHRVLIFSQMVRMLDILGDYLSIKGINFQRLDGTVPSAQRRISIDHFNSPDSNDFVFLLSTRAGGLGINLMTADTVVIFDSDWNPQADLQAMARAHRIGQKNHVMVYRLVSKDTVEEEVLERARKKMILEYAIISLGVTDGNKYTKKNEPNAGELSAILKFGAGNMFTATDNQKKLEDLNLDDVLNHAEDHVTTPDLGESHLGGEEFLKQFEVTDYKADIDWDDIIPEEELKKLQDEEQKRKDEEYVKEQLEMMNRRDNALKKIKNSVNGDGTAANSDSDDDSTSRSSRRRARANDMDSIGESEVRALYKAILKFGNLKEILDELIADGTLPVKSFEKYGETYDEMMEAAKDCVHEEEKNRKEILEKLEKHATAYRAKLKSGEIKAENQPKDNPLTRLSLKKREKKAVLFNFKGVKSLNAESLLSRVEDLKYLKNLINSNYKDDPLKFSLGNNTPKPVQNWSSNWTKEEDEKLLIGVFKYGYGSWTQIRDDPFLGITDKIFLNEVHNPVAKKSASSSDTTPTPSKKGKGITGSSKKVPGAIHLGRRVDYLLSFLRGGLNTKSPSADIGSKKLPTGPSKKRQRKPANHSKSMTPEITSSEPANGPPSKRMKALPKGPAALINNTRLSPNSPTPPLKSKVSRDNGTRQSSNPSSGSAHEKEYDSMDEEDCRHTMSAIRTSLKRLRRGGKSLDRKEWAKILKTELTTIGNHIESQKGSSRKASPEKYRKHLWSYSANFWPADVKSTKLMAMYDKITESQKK

For the molecule `CC(=O)N(Cc1noc(C)n1)C1CCN(Cc2cc(C)on2)C1` (stereo not given), the Percent Effect in test [1] is -2.56%; in test [2] it was 18.2%; in test [3], 1.37%; in [4], -5.63%; with Trypanosoma cruzi, 0.0979%; in test [5] it was -1.05%. Also, the Percent Effect in test [6] is 18.5%; in the test listed under Homo sapiens, 12.2%; in test [7], 10.5%; in test [8], 30.6%; in test [9] it was -15%.

Consider `COc1ccnc(N2CCN(C(=O)NCc3ccc(C)s3)CC2)n1`, for which the Percent Effect in test [1] was -4.33%; in test [2] it was 15.6%; in test [3], 6.59%; in test [4] it was 2.69%; with Trypanosoma cruzi, 4.6%; in test [5], 1.47%. Also, the Percent Effect in [6] is 5.42%; in the test filed under Homo sapiens, -2.65%; in [7] it was 5.71%; in [8], 18.8%; in test [9], -0.255%.

As to `CN(C)CCN1CCO[C@@H]2CN(C(=O)c3cccs3)CC[C@@H]2C1`, the Percent Effect was -2.95% in [1]; 10.8% in [2]; 3.88% in test [3]; 2.08% in test [4]; -1.27% in the test with Trypanosoma cruzi; -1.59% in test [5]. The Percent Effect in test [6] is 20.3%; in the test filed under Homo sapiens, 5.44%; in [7], 1.08%; in test [8], 12.8%; in test [9], -1.74%.

As to `Cc1ccc(CNC(=O)CN2C=Nc3ccccc3S2(=O)=O)s1`, the Percent Effect in [1] was -3.17%; in test [2], 21.1%; in test [3], -5.67%; in test [4] it was -1.55%; with Trypanosoma cruzi, 6.07%; in test [5], -0.36%. Also, the Percent Effect in [6] is 3.98%; in the test filed under Homo sapiens it was 9.85%; in test [7], 10.3%; in test [8], 23.5%; in test [9] it was -6.54%.

Take `CCOCC1CN(S(=O)(=O)N(C)C)Cc2cnn(C)c21` (stereo not given): the Percent Effect in test [1] is -2.24%; in [2], 5.48%; in test [3], -0.778%; in test [4] it was 4.27%; with Trypanosoma cruzi, -5.16%; in test [5], -8.38%. The Percent Effect is 4.71% in test [6]; 11.6% in the test listed under Homo sapiens; 7.29% in test [7]; 1.24% in [8]; -2.91% in [9].

For the molecule `Cc1ccc(CN2CCc3ncnc(-c4cccnc4)c3CC2)o1`, the Percent Effect is -3.48% in [1]; -2.67% in test [2]; 0.55% in [3]; 8.87% in test [4]; -0.772% with Trypanosoma cruzi; -5.91% in [5]. Further, the Percent Effect is 8.72% in test [6]; -10.7% in the test filed under Homo sapiens; 2.08% in test [7]; 0% in test [8]; -3.74% in [9].

As to `COCC1CN(Cc2ccc(C)o2)Cc2nnn(CC3CC3)c21` (stereo not given), the Percent Effect in test [1] was -3.94%; in test [2], 2.6%; in test [3], 4.37%; in [4] it was 2.36%; with Trypanosoma cruzi, -2.46%; in [5], 2.76%. In addition, the Percent Effect in test [6] was 0.832%; in the test filed under Homo sapiens it was -1.19%; in test [7] it was -2.15%; in [8] it was -1.24%; in [9], 5.36%.

`CS(=O)(=O)NCCC(=O)NC1CCc2nccn2C1` (stereo not given): the Percent Effect in test [1] was 2.27%; in test [2], 2.67%; in test [3] it was -6.45%; in test [4], 1.64%; in the test with Trypanosoma cruzi it was -7.5%; in test [5], 2.08%. Moreover, the Percent Effect in [6] was 19.7%; in the test filed under Homo sapiens, 11.5%; in test [7], 4.92%; in [8] it was 11.1%; in test [9], -5.26%.

Consider `O=C(C1SCCc2sccc21)N1CCN(CCO)CC1` (stereo not given), for which the Percent Effect in [1] is -6.92%; in [2], 16.2%; in [3], -1.14%; in [4] it was 33.4%; in the test with Trypanosoma cruzi, 2.34%; in [5] it was 22.5%. The Percent Effect was 17.7% in test [6]; 11.7% in the test listed under Homo sapiens; -3.96% in test [7]; 15.8% in [8]; -3.8% in test [9].

Consider `c1coc(CN2C[C@H](OCC3CCOCC3)[C@H]3COC[C@H]32)c1`, for which the Percent Effect was -3.71% in [1]; 8.11% in test [2]; 6.46% in [3]; -3.04% in [4]; -3.23% in the test on Trypanosoma cruzi; -0.955% in test [5]. Besides, the Percent Effect in test [6] was 15.3%; in the test filed under Homo sapiens it was 13.1%; in test [7] it was 0%; in [8], 12.8%; in test [9], 1.07%.
